# Records with an inconclusive call do not appear. Where a call stands in place of a potency, no number is given. Values without a mark were called inactive. Calls of active or inactive are those of the source. Calls come from the whole dose curve; as a rule, active = well fitted inhibition curve with a large enough effect; inconclusive = small, poorly fitted or top-dose-only effect; inactive = flat fitted curve, though single readings scatter.
# Experiments:
# [1] = qHTS profiling for inhibitors of Plasmodium falciparum proliferation (AID 504749); note: nearly all actives have a fitted effect of over 60% in size; conditions: P. falciparum in erythrocytes, SYBR Green DNA, 72 h, at 28.7 µM (top of the series)
# Method in brief: (§1)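 SYBR Green fluorescence of parasite DNA, read after lysis and overnight dark incubation, measured growth over 72 h in erythrocyte culture at 0.3% parasitemia and 2.5% hematocrit. Data normalised to DMSO and 0.29 uM artemisinin, with plate-drift correction.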
# 3D7 = test: as above; conditions: P. falciparum in erythrocytes, SYBR Green DNA, 72 h; series mostly up to 28.7 µM
# Method in brief: as §1
# 7G8 = test: as above; conditions: P. falciparum in erythrocytes, SYBR Green DNA, 72 h; series mostly up to 28.7 µM
# Method in brief: as §1
# AA1029 = test: as above; conditions: P. falciparum in erythrocytes, SYBR Green DNA, 72 h; series mostly up to 28.7 µM
# Method in brief: as §1
# AS120 = test: as above; conditions: P. falciparum in erythrocytes, SYBR Green DNA, 72 h; series mostly up to 28.7 µM
# Method in brief: as §1
# ATS189 = test: as above; conditions: P. falciparum in erythrocytes, SYBR Green DNA, 72 h; series mostly up to 28.7 µM
# Method in brief: as §1
# ATS95 = test: as above; conditions: P. falciparum in erythrocytes, SYBR Green DNA, 72 h; series mostly up to 28.7 µM
# Method in brief: as §1
# C2A = test: as above; conditions: P. falciparum in erythrocytes, SYBR Green DNA, 72 h; series mostly up to 28.7 µM
# Method in brief: as §1
# CP185 = test: as above; conditions: P. falciparum in erythrocytes, SYBR Green DNA, 72 h; series mostly up to 28.7 µM
# Method in brief: as §1
# CP191 = test: as above; conditions: P. falciparum in erythrocytes, SYBR Green DNA, 72 h; series mostly up to 28.7 µM
# Method in brief: as §1
# CP192 = test: as above; conditions: P. falciparum in erythrocytes, SYBR Green DNA, 72 h; series mostly up to 28.7 µM
# Method in brief: as §1
# CP194 = test: as above; conditions: P. falciparum in erythrocytes, SYBR Green DNA, 72 h; series mostly up to 28.7 µM
# Method in brief: as §1
# CP201 = test: as above; conditions: P. falciparum in erythrocytes, SYBR Green DNA, 72 h; series mostly up to 28.7 µM
# Method in brief: as §1
# CP203 = test: as above; conditions: P. falciparum in erythrocytes, SYBR Green DNA, 72 h; series mostly up to 28.7 µM
# Method in brief: as §1
# CP211 = test: as above; conditions: P. falciparum in erythrocytes, SYBR Green DNA, 72 h; series mostly up to 28.7 µM
# Method in brief: as §1
# CP215 = test: as above; conditions: P. falciparum in erythrocytes, SYBR Green DNA, 72 h; series mostly up to 28.7 µM
# Method in brief: as §1
# CP217 = test: as above; conditions: P. falciparum in erythrocytes, SYBR Green DNA, 72 h; series mostly up to 28.7 µM
# Method in brief: as §1
# CP237 = test: as above; conditions: P. falciparum in erythrocytes, SYBR Green DNA, 72 h; series mostly up to 28.7 µM
# Method in brief: as §1
# CP238 = test: as above; conditions: P. falciparum in erythrocytes, SYBR Green DNA, 72 h; series mostly up to 28.7 µM
# Method in brief: as §1
# CP247 = test: as above; conditions: P. falciparum in erythrocytes, SYBR Green DNA, 72 h; series mostly up to 28.7 µM
# Method in brief: as §1
# Potency is the fitted concentration of half-maximal effect.
compound,measurement,setting,value
CNC1(C)C2CCC(C2)C1(C)C (stereo not given),"activity, negative = inhibition",[1]; parasite line A,6.34%
same,"activity, negative = inhibition",[1]; parasite line B,5.34%
same,Potency,3D7,inactive
same,Potency,7G8,inactive
same,Potency,AA1029,inactive
same,Potency,AS120,inactive
same,Potency,ATS189,inactive
same,Potency,ATS95,inactive
same,Potency,C2A,inactive
same,Potency,CP185,inactive
same,Potency,CP191,inactive
same,Potency,CP192,inactive
same,Potency,CP194,inactive
same,Potency,CP201,inactive
same,Potency,CP203,inactive
same,Potency,CP211,inactive
same,Potency,CP215,inactive
same,Potency,CP217,inactive
same,Potency,CP237,7.94 µM (active)
same,Potency,CP238,inactive
same,Potency,CP247,inactive
NCCCNCCSP(=O)(O)O,"activity, negative = inhibition",[1]; parasite line A,8.13%
same,"activity, negative = inhibition",[1]; parasite line B,13.6%
same,Potency,3D7,inactive
same,Potency,7G8,inactive
same,Potency,AA1029,inactive
same,Potency,AS120,inactive
same,Potency,ATS189,inactive
same,Potency,ATS95,inactive
same,Potency,C2A,inactive
same,Potency,CP185,inactive
same,Potency,CP191,inactive
same,Potency,CP192,inactive
same,Potency,CP194,inactive
same,Potency,CP201,inactive
same,Potency,CP211,inactive
same,Potency,CP215,inactive
same,Potency,CP217,inactive
same,Potency,CP237,inactive
same,Potency,CP238,inactive
same,Potency,CP247,inactive
Cc1nnc(SCC2=C(C(=O)O)N3C(=O)[C@@H](NC(=O)Cn4cnnn4)[C@H]3SC2)s1,"activity, negative = inhibition",[1]; parasite line A,11.1%
same,"activity, negative = inhibition",[1]; parasite line B,2.94%
same,Potency,3D7,inactive
same,Potency,7G8,inactive
same,Potency,AA1029,inactive
same,Potency,AS120,inactive
same,Potency,ATS189,inactive
same,Potency,ATS95,inactive
same,Potency,C2A,inactive
same,Potency,CP185,inactive
same,Potency,CP191,inactive
same,Potency,CP192,inactive
same,Potency,CP194,inactive
same,Potency,CP201,inactive
same,Potency,CP203,inactive
same,Potency,CP211,inactive
same,Potency,CP215,inactive
same,Potency,CP217,inactive
same,Potency,CP237,inactive
same,Potency,CP238,inactive
same,Potency,CP247,inactive
NS(=O)(=O)c1cc2c(cc1Cl)NC(C1CC3C=CC1C3)NS2(=O)=O (stereo not given),"activity, negative = inhibition",[1]; parasite line A,2.38%
same,"activity, negative = inhibition",[1]; parasite line B,-3.16%
same,Potency,3D7,inactive
same,Potency,7G8,inactive
same,Potency,AA1029,inactive
same,Potency,AS120,inactive
same,Potency,ATS189,inactive
same,Potency,ATS95,inactive
same,Potency,C2A,inactive
same,Potency,CP185,inactive
same,Potency,CP191,inactive
same,Potency,CP192,inactive
same,Potency,CP194,inactive
same,Potency,CP201,inactive
same,Potency,CP203,inactive
same,Potency,CP211,inactive
same,Potency,CP215,inactive
same,Potency,CP217,inactive
same,Potency,CP237,inactive
same,Potency,CP238,inactive
same,Potency,CP247,inactive
CC(=O)[C@@]1(O)CC[C@H]2[C@@H]3CCC4=CC(=O)CC[C@]4(C)[C@H]3CC[C@@]21C,"activity, negative = inhibition",[1]; parasite line A,-9.44%
same,"activity, negative = inhibition",[1]; parasite line B,1.51%
same,Potency,3D7,inactive
same,Potency,7G8,inactive
same,Potency,AA1029,inactive
same,Potency,AS120,inactive
same,Potency,ATS189,inactive
same,Potency,ATS95,inactive
same,Potency,C2A,inactive
same,Potency,CP185,inactive
same,Potency,CP191,inactive
same,Potency,CP192,inactive
same,Potency,CP194,inactive
same,Potency,CP201,inactive
same,Potency,CP203,inactive
same,Potency,CP211,inactive
same,Potency,CP215,inactive
same,Potency,CP217,inactive
same,Potency,CP237,inactive
same,Potency,CP238,inactive
same,Potency,CP247,inactive
CCN(CC)CCNC(=O)c1ccc(NC(C)=O)cc1,"activity, negative = inhibition",[1]; parasite line A,9.9%
same,"activity, negative = inhibition",[1]; parasite line B,23.7%
same,Potency,3D7,inactive
same,Potency,7G8,inactive
same,Potency,AA1029,inactive
same,Potency,AS120,inactive
same,Potency,ATS189,inactive
same,Potency,ATS95,inactive
same,Potency,C2A,inactive
same,Potency,CP185,inactive
same,Potency,CP191,inactive
same,Potency,CP192,inactive
same,Potency,CP194,inactive
same,Potency,CP201,inactive
same,Potency,CP203,inactive
same,Potency,CP211,inactive
same,Potency,CP215,inactive
same,Potency,CP217,inactive
same,Potency,CP237,inactive
same,Potency,CP238,inactive
same,Potency,CP247,inactive

# — PubChem BioAssay (NCATS)
